Only some compounds are listed: those with a hit (about 5.2% of all), similar ones and a draw of the others.
Tau fibril ThT: inhibitors of human tau fibril formation, thioflavin T binding | P10636 | recombinant tau K18 P301L, heparin-induced fibrillization, ThT fluorescence | Potency, µM (highest dose often 57.4 µM), for the others: top-dose activity, negative = inhibition, actives largely listed as inhibitors | hit rate 2.1% among 270,000; also: potency is read from the fitted curve at half-maximal effect; nearly all actives have a fitted effect of over 55% in size
Target sequence (P10636 561-689 P618L limits assumed): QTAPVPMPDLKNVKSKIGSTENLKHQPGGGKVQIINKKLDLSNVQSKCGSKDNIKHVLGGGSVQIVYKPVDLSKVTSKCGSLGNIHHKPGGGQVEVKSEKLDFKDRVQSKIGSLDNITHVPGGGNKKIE
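Tau K18 P301L fragment (15 uM unlabeled plus 0.24 uM Alexa 594-labeled) in 100 mM sodium acetate pH 7 with compound, fibrillization induced by 20 uM heparin for 6 hr at 37 C. Thioflavin T (30 uM) added, fluorescence read after 1 hr (ex 450, em 510 nm).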
Coupling enz: counter-screen for Giardia aldolase inhibitors: coupling enzyme system; coupling enzyme system counterscreen, AmpLite Red fluorescence; activity change, negative = inhibition, % at 58.2 µM, hits read low; hit rate 0.67% among 290,000; in the data active = activity change below about -30%
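Coupling enzymes only (glyceraldehyde-3-phosphate) + compound, at 57.5 uM final, 10 min RT; add substrate/coupling/AmpLite Red mix, 20 min RT; fluorescence ex 525/em 598 nm. Actives flag coupling-system interference.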
Sfp inh: blocks B. subtilis Sfp PPTase activity; Q9F4F7; Biochemical Sfp PPTase activity, qHTS; Potency, µM, without a hit: largest response in the series, negative = inhibition, actives largely listed as inhibitors; hit rate 3.5% among 310,000; AID 1490;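 also: the enzyme is Sfp with the accession as filed and its product quenches rhodamine fluorescence; potency is read from the fitted curve at half-maximal effect; 0% = enzyme reaction without inhibitor and -100% = no enzyme wells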
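With Hepes-Na pH 7.6 buffer containing 10 mM MgCl2, Sfp (15 nM) modified BHQ-2-YbbR (12.5 uM) using rhodamine-CoA (5 uM). Two reads 30 minutes apart at 525/598 nm yielded each well's rate.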
Tau fluor cs: counter-screen for tau fibril formation inhibitors. tau K18 P301L (four-repeat tau fragment) Alexa594 fluorescence, heparin fibrillization. Potency, µM (highest dose often 57.7 µM), for inactives: at the highest dose activity change, negative = decrease. hit rate 0.93% among 280,000. AID 1463; also: potency is read from the fitted curve at half-maximal effect; nearly all actives have a fitted effect of over 55% in size
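Human K18 P301L tau (15 uM unlabeled plus 0.24 uM Alexa 594-labeled, final) in 100 mM sodium acetate pH 7 was mixed with compound and 20 uM heparin and incubated 6 hr at 37 C.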
Tau fibril FP: tau fibrillization inhibition (FP) | Potency, µM (titrated, usually from 57.7 µM), for inactives: top-dose activity, negative = inhibition, usual class: inhibitors | hit rate 0.39% among 280,000 | K18 P301L tau heparin fibrillization, Alexa594 FP, 6 h | P10636 | AID 1468; also: potency is read from the fitted curve at half-maximal effect; nearly all actives have a fitted effect of over 55% in size
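Steps: dispense K18 P301L tau (15 uM plus 0.24 uM Alexa 594 tracer, final) in pH 7 sodium acetate; add compound; add heparin (20 uM final); incubate 6 hr, 37 C; add ThT (30 uM final); after 1 hr ambient, read FP.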
* = called active by the depositor; u = inconclusive; x = not tested or not shown; ! = not active in a repeat; [ ] = remark or other dose. Unless noted, calls follow the shape of the dose curve; as a rule, active = well fitted curve in the direction sought with a large enough effect; inconclusive = small, poorly fitted or top-dose-only effect, or another doubt; inactive = no such curve, though single readings can be large; an effect the other way counts as inactive or inconclusive. Unless noted, % is scaled to controls: 0 for no effect and ±100 for the full control effect.

SMILES	Tau fibril ThT	Coupling enz	Sfp inh	Tau fluor cs	Tau fibril FP
COc1ccc(NS(=O)(=O)c2cc3[nH]c(=O)c(=O)[nH]c3cc2C)cc1OC	-14%	x	x	-6%	2%
CC1=C(\C=C/C(C)=C/C=C\C(C)=C\C(=O)O)C(C)(C)CCC1	32µM*!	3	9%	-1%	u
CCN1CCN(CC(=O)c2ccc(C)cc2)CC1	x	-1	79µM*	x	x
CCN(CC(=O)Nc1c(C(=O)OC)[nH]c2ccc(Cl)cc12)c1ccc2c(c1)OCO2	u	-6	-18%	7.9µM*[quencher]	12%
Cc1coc2c1C(=O)C(=O)c1c-2ccc2c1CCCC2(C)C	14µM*	-40*	-21%	u	u
CC(=O)N1CCN(c2cc(N3CCCC3)c(F)cc2[N+](=O)[O-])CC1	u	1	-12%	-13%	-18%
CCCCOc1ccc(C(=O)NNC(=O)C2C3C=CC(C3)C2C(=O)O)cc1 (stereo unspecified)	x	x	45µM*	x	x
CC(C)C(=O)NNc1nc2ccccc2s1	-10%	1	19%	-4%	6%
CCc1ccc(N=c2c([N+](=O)[O-])nn(-c3ccc4c(c3)OCCO4)n2O)cc1	11µM*	-5	-14%	u	11%
O=C1C2=CC[C@@H]3C(=O)N(c4ccc(F)cc4F)C(=O)[C@H]3[C@H]2[C@H](O)[C@H]2O[C@H]12	4.5µM*	0	-10%	-19%[11.6 µM]	u
Cc1cc(O)ccc1N=Cc1c(C(F)(F)F)[nH][nH]c1=O	25µM*	-22	u	u	32µM*
CC1(C)SC(=Nc2ccccc2)N(S(=O)(=O)c2ccccc2)C1=O	-4%	0	34%	-2%	-3%
Cn1cccc1C(=O)N1CCC2(CC1)CCN(c1ccncc1)CC2	x	3	22%	x	x
COc1ccccc1C(=O)Nc1cccc(C(=O)OCc2cc(=O)n3ccsc3n2)c1	u	x	x	-10%	-15%
COc1ccc2cc(/C=C3\SC(=S)NC3=O)c(N3CCOCC3)nc2c1	16µM*	10	-8%	-24%	4%
CC(=O)c1cccc(NC(=O)CN2C(=O)c3ccccc3Sc3ncccc32)c1	1%	x	x	-7%	-10%
CCOc1cc(CN2CCN(c3ccc(C(C)=O)cc3)CC2)ccc1OC	u	1	79µM*	-22%	3%
Cc1cc(SCc2cccc([N+](=O)[O-])c2)nc(=O)[nH]1	x	x	5%	x	x
Cc1ccc(-c2nc(NCc3ccco3)c3ccccc3n2)cc1	u	-1	0%	u	u
CN(C)c1ccc(N=Nc2ccc(S(N)(=O)=O)cc2)cc1	x	2	-7%	x	x
COCCNC(=S)N(CCc1c(C)[nH]c2ccc(Cl)cc12)Cc1cccs1	-17%	-1	20%	8.9µM*[quencher]	9%
O=C(CCn1cnc2onc(-c3ccc(F)cc3)c2c1=O)Nc1ccc(F)c(Cl)c1	18%	x	x	u	28µM*
Cc1sc2ccccc2[n+]1CCC(C)S(=O)(=O)[O-] (stereo unspecified)	u	0	45µM*	-5%	-21%
O=C(/C=C/Nc1ccccc1)c1ccccc1	-1%	1	1%	-5%	4%
CC(C)(C)N1NC2(CCCCC2)NC1=S	-7%	4	22µM*	-5%	-6%
SMILES	Tau fibril ThT	Coupling enz	Sfp inh	Tau fluor cs	Tau fibril FP
COc1ccc(-n2nc(C(=O)c3cccs3)cc(-c3nc4ccccc4[nH]3)c2=N)cc1	4µM*	4	26%	u	-3%
CCn1c(N)c(C(N)=O)sc1=S	-12%	3	14µM*	3%	-2%
CC1Sc2ccc(C(=O)O)cc2NC1=O (stereo unspecified)	11%	-3	3%	7%	9%
O=C(O)C1CC(CCCP(=O)(O)O)CCN1 (stereo unspecified)	x	2	-1%	x	x
Oc1c(Br)cc(Br)cc1C=NCc1ccc(F)cc1	20µM*	-18	-48%	-7%	u
COc1ccc(CCNC(=O)C2CCN(S(=O)(=O)c3ccc(F)cc3)CC2)cc1	x	0	15%	x	x
COc1ccc(-c2[nH]c(-c3ccc4c(c3)OCO4)nc2-c2ccccc2)cc1	u	-5	8%	14µM*[quencher]	9%
COC(=O)/C=C\CCc1coc(/C=C\CNC(=O)OC)n1	-6%[11.5 µM]	1	2%	-4%[11.6 µM]	-9%[11.6 µM]
Cc1ccc(/C=C2/NC(=O)N(Cc3ccccc3)C2=O)o1	32µM*	-10	u	-21%	u
Cc1cc(C)cc(NC(=O)C2CCN(S(=O)(=O)c3cccc(-c4noc(C)n4)c3)CC2)c1	8%	x	x	-25%	0%
CCc1ccc2oc(C(=O)N(Cc3ccc(N(C)C)cc3)Cc3ccco3)c(C)c2c1	u	x	x	u	-1%
COC(=O)c1ccc(N/C=C\C(=O)c2ccc3c(c2)OCO3)cc1	0%	0	-9%	0%	2%
Cc1ccc(S(=O)(=O)c2nc(NCCN(C)C)sc2Cl)cc1	-4%	1	7%	-14%	-7%
CC(C)(C)OC(=O)[C@H](Cc1ccccc1)NC(=O)c1[nH]cnc1C(=O)Nc1cccc(Cl)c1	16%	-3	26%	u	22µM*
Brc1ccc(Nc2c3c(nc4nncn24)CCC3)cc1	u	x	x	-6%	-3%
COCCn1c(=O)c(-c2ccc(OC)cc2)nc2cnc(N3CCN(C)CC3)nc21	x	-1	21%	x	x
NNC(=O)CCc1c[nH]c2ccccc12	u	-3	8%	-27%	-1%
NNC(=O)c1[nH]c2ccc(Br)cc2c1-c1ccccc1	-8%	-1	-11%	u	0%
COc1ccc(-c2ccc(/C=C3/C(=N)N4C(C)=CSC4=NC3=O)o2)c([N+](=O)[O-])c1	2.2µM*	0	13%	u	-10%
Cc1ccc(Cc2c(C)nc3nc(SCC(=O)NCc4ccco4)nn3c2C)cc1	u	1	-37%	-3%	-1%
CNC(=S)N/N=C/c1ccccc1OCC(=O)O	-5%	0	20µM*	-8%	2%
CCNc1c(NC(=O)c2ccccc2OCC)c(=O)oc2ccccc12	-12%	x	x	-6%	-1%
NS(=O)(=O)c1ccc(NC(=S)NC(=O)/C=C/c2ccco2)cc1	u	0	20µM*	-27%	-6%
COc1ccc(Nc2ccc(Nc3ccc(OC)cc3)nn2)cc1	u	2	19%	-25%	6%

Source: PubChem BioAssay (National Center for Advancing Translational Sciences (NCATS))
